Screening results deposited in PubChem by National Center for Advancing Translational Sciences (NCATS).
A selection: hits, their analogues and other compounds. The true share with any hit is near 19%.
DT40 TDP1 CPT – DT40-hTDP1 cell growth loss with CPT. AID 686979. 12% of 420,000 active. Potency, µM (top dose mostly 46.2 µM), for the others: at the top dose activity change, negative = growth inhibition, hits mostly inhibitors. chicken DT40 Tdp1-/-;hTDP1 cells + 20 nM CPT, ATP luminescence, 48 h; also: nearly all actives have a fitted effect of over 55% in size
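Chicken DT40 Tdp1-/- cells stably complemented with human TDP1 were seeded at 400 cells/well in medium containing 20 nM camptothecin, exposed to pin-transferred compounds, and grown at 37 °C for at least 48 hr. Viability was read as ATP luminescence.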
KB-3-1 cytotox – KB-3-1 parental cell cytotoxicity; KB-3-1 viability, CellTiter-Glo ATP luminescence, 72 h; 1.4% of 400,000 active; Potency, µM (top dose mostly 46.1 µM), most hits filed as cytotoxic; also: nearly all actives have a fitted effect of over 60% in size
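Viability of parental KB-3-1 cells, measured by CellTiter-Glo luminescence, followed a 72 h incubation at 37 °C with pinned compounds in phenol-red-free DMEM containing 10% FBS.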
HT1080 IDH1KD tx – HT-1080 IDH1 knockdown cell toxicity (counter line) | HT-1080 IDH1 knockdown viability, ATP luminescence, 48 h | 2% of 360,000 active | Potency, µM (highest dose often 46.1 µM), inactives show top-dose activity, negative = toxicity, hits mostly cytotoxic;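 also: 0% = DMSO wells and -100% = cell-free medium wells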
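% activity derives from luminescence (CellTiter-Glo), normalised to DMSO and no-cell wells. HT-1080-IDH1KD cells, 750/well, had 48 h compound exposure at 37 °C.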
DT40 TDP1 no CPT – qHTS for Inhibitors of human tyrosyl-DNA phosphodiesterase 1 (TDP1): qHTS in cells in absence of CPT; DT40 Tdp1-/- hTDP1 cells, no CPT, ATP luminescence, 48 h; Potency, µM (series often up to 46.2 µM), inactives show top-dose activity change, negative = growth inhibition, usual class: inhibitors; 15% of 420,000 active; also: nearly all actives have a fitted effect of over 55% in size
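No-CPT arm: Tdp1-/-;hTDP1 DT40 cells (400/well) plus compounds, incubated ≥48 hr at 37 °C. Readout CellTiter-Glo luminescence.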
KB-V1 cytotox – kills drug-selected multidrug resistant KB-V1 cells; KB-V1 MDR cells viability, CellTiter-Glo, 72 h; Potency, µM (titrated, usually from 46.1 µM), hits mostly cytotoxic; 3.4% of 400,000 active; also: nearly all actives have a fitted effect of over 60% in size
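Cells of the MDR subline KB-V1 are plated, dosed with compound at multiple concentrations, and incubated 72 h at 37 degrees C; CellTiter-Glo is then added and luminescence read after 10 min.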
HT1080-NT tox – kills 2HG-producing HT-1080-NT fibrosarcoma cells; HT-1080-NT fibrosarcoma viability, CellTiter-Glo ATP luminescence, 48 h; Potency, µM (top dose mostly 46.1 µM), without a hit: top-dose activity, negative = less viability, most hits filed as cytotoxic; 1.6% of 360,000 active; AID 686970;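 also: NT is the 2HG producing partner of a matched IDH1 knockdown line; 0% = DMSO-treated cells and -100% = media-only wells without cells; nearly all actives have a fitted effect of over 55% in size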
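A 48-hour cytotoxicity screen used HT-1080-NT cells plated 2 hours before compound delivery. ATP-based CellTiter-Glo luminescence measured viability, normalized to DMSO and no-cell controls.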
Active calls of the source: *; i = inactive; ? = inconclusive; / = no result shown; ! = not active in a repeat; [ ] = remark or other dose. Calls follow the shape of the dose curve; as a rule, active = well fitted curve in the direction sought with a large enough effect; inconclusive = small, poorly fitted or top-dose-only effect, or another doubt; inactive = no such curve, though single readings can be large; an effect the other way counts as inactive or inconclusive. Unless noted, % is scaled to controls: 0 for no effect and ±100 for the full control effect; potency is read from the fitted curve at half-maximal effect.

SMILES | DT40 TDP1 CPT | KB-3-1 cytotox | HT1080 IDH1KD tx | DT40 TDP1 no CPT | KB-V1 cytotox | HT1080-NT tox
CC(=O)c1ccc(N2CCN(C(=O)NCc3noc4ccc(C)cc34)CC2)cc1 | ? | i | / | ? | ? | /
CC(=O)c1cccc(NC(=O)CSc2nc(C3CC3)nc3ccccc23)c1 | ? | i | ? | 16µM* | ? | ?
CC(C)(C)n1nnnc1C(c1cccnc1)N1CCN(c2cccc(C(F)(F)F)c2)CC1 (stereo not drawn) | 18µM* | i | -8% | 21µM* | ? | 0%
COc1ccc(C(=O)NCCc2sc(-c3ccc(F)cc3)nc2C)cc1OC | ? | i | / | 15µM* | i | /
COc1ccc(CNC/C=C/c2ccccc2)cc1 | ? | i | -1% | ? | i | -5%
COCCNc1nnc(SCC(=O)Nc2nnc(-c3ccccc3)o2)s1 | -2% | i | 1% | 12% | i | 0%
C=C1[C@@H](O)[C@H](CC(C)C)N(Cc2ccccc2Br)S1(=O)=O | 5µM* | ? | ? | 18µM* | i | 23µM*
C=CCC[C@H](Cc1ccc(F)cc1)C(=O)OC[C@@H](Cc1c[nH]c2ccccc12)NC(=O)[C@H](CC=C)CC(=O)NCCO | 21µM* | i | -2% | 16µM* | i | -17%
O=C(CSc1nnnn1-c1ccccc1)Nc1ccc(N2CCOCC2)cc1 | 6% | i | 7% | -13% | ? | 15%
Cc1cccc(-n2ncc3c(N4CCN(c5ccccc5)CC4)ncnc32)c1 | 21µM* | i | / | ? | i | /
CS(=O)(=O)N1CCC2(CCCN(c3ccccn3)C2)CC1 | -25% | / | / | -26% | / | /
COc1cccc(Cn2nnc3c(=O)[nH]c(C4CCN(C(=O)c5ccccc5Cl)CC4)nc32)c1 | ? | i | / | ? | i | /
COc1cccc(N/C(SCc2ccccc2C)=C(/C#N)C(=O)NCc2cccs2)c1 | ? | i | -17% | ? | 5.2µM* | -14%
CCOC(=O)C1CCCN(C(=O)c2cccnc2Oc2ccccc2)CC1 (stereo not drawn) | -30% | i | 7% | -22% | i | 14%
COc1ccc(C(C[N+](=O)[O-])c2c(-c3ccccc3)cc3ccccn23)cc1OC (stereo not drawn) | 7.3µM* | i | -3% | 15µM* | i | -1%
CCc1ccc(CNC(=O)C2CCN(c3nc4ccccc4nc3C(F)(F)F)CC2)cc1 | -15% | / | / | ? | / | /
CCOc1cc(/C=C/C(=O)c2ccc(OC)c(CN3CCOCC3)c2)cc(Br)c1O | ? | ? | 23µM* | ? | ? | ?
CC(=O)Nc1ccccc1 | -8% | i | 16% | 2% | i | 15%
O=C(CCN1N=C(c2ccccc2)CCC1=O)NCC1CCCO1 (stereo not drawn) | 3% | i | -4% | 8% | i | 1%
Cn1ncc(C#N)c1NC(=O)C1CC(c2ccc(Cl)c(Cl)c2)=NO1 (stereo not drawn) | -32% | i | -6% | -23% | i | -1%
COc1ccc(S(=O)(=O)N2c3cc(Cl)ccc3Oc3nc4ccccc4nc32)cc1 | 0.73µM* | 2.1µM* | 0.92µM* | 1.6µM* | 7.3µM* | ?
COc1c(Cl)cc(Cl)cc1CNCCSc1nnnn1C | 4% | i | / | -14% | i | /
COc1ccc(Cc2nnc(N/N=C/c3ccc(O)cc3O)[nH]c2=O)cc1OC | 5.8µM* | ? | ? | 5.8µM* | i | ?
COc1cccc(-c2nc(C(=O)NCCCN3CCOCC3)cc3c2[nH]c2ccccc23)c1 | 9.2µM* | i | -14% | 8.2µM* | 18µM* | -18%
O=C(COc1ccc(F)cc1)Nc1ccc2nc(SCC(=O)N3CCCC3)sc2c1 | 12µM* | / | / | 23µM* | / | /
SMILES | DT40 TDP1 CPT | KB-3-1 cytotox | HT1080 IDH1KD tx | DT40 TDP1 no CPT | KB-V1 cytotox | HT1080-NT tox
COc1ccc(CN2C(=O)c3ccccc3C2C(=O)NC2CCCC(C)C2C)c(OC)c1 (stereo not drawn) | ? | i | -2% | ? | ? | 0%
CCc1ccc(CNC(=O)c2ccc(-c3nc(CSc4ccc(C)cc4)c(C)o3)cc2)cc1 | 9% | i | / | 1% | i | /
COc1ccc(C)cc1S(=O)(=O)N(CC(=O)Nc1cccc([N+](=O)[O-])c1)c1cc(C)cc(C)c1 | -12% | i | ? | ? | i | 3%
CCCCCCSc1cccc(-c2nc3ccccn3c2NCc2ccccc2)c1 | 16µM* | ? | -16% | 16µM* | ? | -2%
CCc1cc(-c2[nH]ncc2-c2ccc3c(c2)OCO3)c(O)cc1O | 18µM* | i | ? | 11µM* | 9.2µM* | ?
CCCCCOc1ccc(C(=O)OC(C)C(=O)NCc2ccco2)cc1 (stereo not drawn) | ? | ? | 21µM* | ? | ? | ?
CC(=O)Nc1nc2ccccc2n1Cc1ccccc1Cl | 21µM* | ? | ? | 8.2µM* | ? | 18µM*
CCc1cc2c(C)ccc(C)c2nc1SCC(=O)Nc1c(C)[nH]c(=O)[nH]c1=O | 21µM* | ? | -10% | ? | i | -9%
COc1ccccc1OC(C)C(=O)Nc1cccc(-c2nc3ccccc3o2)c1 (stereo not drawn) | ? | i | / | 21µM* | i | /
CC1=Cc2ccccc2C(C#N)N1C(=O)c1ccccc1 (stereo not drawn) | 21µM* | ? | ? | 18µM* | i | ?
Cc1cccc(-c2c3c(=O)n(C)c(=O)n(C)c3c3nnc4ccccc4n23)c1 | ? | i | 11% | 6.5µM* | ? | 10%
Cc1ccc(C)c(NC(=O)CN(C)C(=O)Cn2c(=O)oc3ccccc32)c1 | 3% | i | -13% | 1% | i | 3%
CCOc1ccc(Br)cc1C(=O)Nc1ccc(C(=O)NCC(C)C)cc1 | 10µM* | ? | -3% | ? | ? | -8%
Cc1cc(C)c2nc(C(F)(F)F)c(C#N)c(N)c2c1 | ? | ? | 5% | ? | ? | 11%
CCN(C(=O)COn1nnc2ccc(S(=O)(=O)N(C)C)cc21)C1CCS(=O)(=O)C1 (stereo not drawn) | 2% | i | 3% | -16% | i | -3%
CCCCCCCCCCCCCCCCOCC(CO)OC (stereo not drawn) | 2%[4.12 µM] | / | / | -7%[4.12 µM] | / | /
